# This excerpt belongs to a sample that is enriched for hits.
# EZH2 inh = EZH2 (human) methyltransferase inhibition; Q15910; PRC2 H3K27 methylation, DELFIA TRF, 1 h; inhibition, % at 12.5 µM; actives 0.35% (n = 57,000); AID 651548;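 active = mean inhibition of replicates at least 50% and every single replicate also reaching 50%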;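 note: dimethyl H3K27 on biotinylated H3 21-44 peptide detected by antibody; plate controls were median neutral control wells for no effect and median positive control wells for full effect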
# Target sequence (Q15910 whole entry, looked up): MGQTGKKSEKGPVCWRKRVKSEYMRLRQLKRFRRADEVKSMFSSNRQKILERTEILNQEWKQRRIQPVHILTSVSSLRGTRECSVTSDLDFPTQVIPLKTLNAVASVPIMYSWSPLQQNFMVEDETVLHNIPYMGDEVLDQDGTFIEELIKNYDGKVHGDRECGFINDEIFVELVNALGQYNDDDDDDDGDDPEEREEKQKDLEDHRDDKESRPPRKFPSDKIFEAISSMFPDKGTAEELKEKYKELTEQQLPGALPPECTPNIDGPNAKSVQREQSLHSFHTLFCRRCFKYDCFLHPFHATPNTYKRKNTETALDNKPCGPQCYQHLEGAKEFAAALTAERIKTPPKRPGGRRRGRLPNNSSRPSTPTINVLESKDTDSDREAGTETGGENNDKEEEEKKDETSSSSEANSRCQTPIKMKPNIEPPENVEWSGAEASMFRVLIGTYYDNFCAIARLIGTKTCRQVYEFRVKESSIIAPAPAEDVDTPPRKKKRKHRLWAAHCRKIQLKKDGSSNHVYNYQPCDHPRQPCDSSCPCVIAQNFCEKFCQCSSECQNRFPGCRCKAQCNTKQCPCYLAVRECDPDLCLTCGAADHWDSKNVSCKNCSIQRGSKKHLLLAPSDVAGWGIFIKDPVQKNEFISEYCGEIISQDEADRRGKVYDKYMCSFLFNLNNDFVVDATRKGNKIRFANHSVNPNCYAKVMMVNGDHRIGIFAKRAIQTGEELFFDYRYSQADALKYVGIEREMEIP
# The depositor's hits bear a star.
SMILES,EZH2 inh
COc1ccccc1CCNC(=O)c1cc(-c2ccc(C)o2)nc2ccccc12,-4
CC(C)(C)[S@](=O)N1Cc2cc(C(=O)NCCc3ccncc3)nc(-c3cccc(-c4cccc(C#N)c4)c3)c2[C@@H]1CCO,-7
O=C(CCNc1ccc(Cl)c(C(F)(F)F)c1)c1ccccc1,56*
Cc1cc(C#N)c2c(C)ccc(C(C)C)cc1-2,29
O=C(OCc1nc2ccccc2s1)c1ccco1,-1
COC(=O)CCCCCCC(=O)N/N=C/c1cccc(OCCO)c1,6
O=C(Cn1cnc2ccccc2c1=O)Nc1ccc2c(c1)Cc1ccccc1-2,-3
O=C(O)CCCCCCC(=O)N/N=C/CCC1CCCCC1,11
CCOc1ccc(NC(=S)Nc2sc3c(c2C(=O)OC)CCC3)c([N+](=O)[O-])c1,39
C[C@@H]1CN([C@@H](C)CO)C(=O)c2cc(C#Cc3ccncc3)cnc2O[C@@H]1CN(C)CC1CCOCC1,14
COc1ccc(S(=O)(=O)N(C)CC(=O)Nc2cc([N+](=O)[O-])ccc2C)cc1C,27
CC(=O)N(Cc1ccc(C(C)C)cc1)c1ccc2oc(-c3ccccc3)nc2c1,58*
CC(Sc1nc2ccccc2[nH]1)C(=O)Nc1cccc(Cl)c1 (centres undefined),2
Cc1ccc(N(C(C)C(=O)Nc2cccc(C)c2C)S(C)(=O)=O)cc1 (centres undefined),3
CC1(C)CC(=O)C=C(NCC2CCN(C(=S)Nc3ccccc3)CC2)C1,-4
COc1cc(O[C@@H]2O[C@H](CO)[C@@H](O)[C@H](O)[C@H]2O)c2c(=O)cc(-c3ccccc3)oc2c1OC,-9
COc1ccccc1OCC(=O)Nc1ccccc1C(=O)N1C(C)CCCC1C (centres undefined),-15
N#Cc1c(-c2ccccc2)nc(SCC(=O)Nc2ccc(Oc3ccccc3)cc2)[nH]c1=O,87*
CCCCN(CCCC)c1ccc(/C=N/NC(=O)CCCCCCC(=O)OC)cc1,80*
CC(=O)c1ccc(O[C@@H]2O[C@H](CO)[C@@H](O)[C@H](O)[C@H]2O)c(/C=C/C(C)(C)O)c1,5
CN(CC(=O)Nc1ccccc1[N+](=O)[O-])S(=O)(=O)c1ccc(Br)cc1,-1
Cc1cccc(Nc2nnc(-c3ccc(C)c(S(=O)(=O)NCCO)c3)c3ccccc23)c1,-4
COc1ccc(-c2nc(SCC(=O)Nc3cccc(Br)c3)n[nH]2)cc1,2
COc1cc2c(=O)c(-c3ccc(O)cc3)coc2cc1O[C@@H]1O[C@@H](C)[C@H](O)[C@@H](O)[C@H]1O,-20
C=CCN(CC=C)C(=O)Cc1ccc(Br)cc1,-3
SMILES,EZH2 inh
COc1cc(C2c3c(cc(OC)c(O)c3OC)CC(CO)C2COC2OC(CO)C(O)C(O)C2O)cc(OC)c1O (centres undefined),101*
CS(=O)(=O)N(CC(=O)Nc1ccc(Cl)c(C(F)(F)F)c1)c1cccc(C(F)(F)F)c1,22
O[C@@H]1[C@@H](O)[C@H](OC/C=C/c2ccccc2)O[C@H](CO[C@@H]2OC[C@H](O)[C@H](O)[C@H]2O)[C@H]1O,90*
O=C(COc1ccccc1[N+](=O)[O-])Nc1ccc(N2CCN(C(=O)c3ccco3)CC2)cc1,10
C[C@H](CO)N1C[C@H](C)[C@H](CN(C)C(=O)CC2CC2)Oc2cc(C3=CCCC3)ccc2S1(=O)=O,55*
COC(=O)[C@@H](O)[C@H]1[C@@]2(C)C[C@]3(O)C4[C@@H](O[C@]56CC(=O)O[C@@H](c7ccoc7)[C@@]5(C)CCC([C@]46O)[C@]13C)[C@H]2O (some centres undefined),100*
COc1ccc(NC(=O)CSc2nc3c(c(C(F)(F)F)c2C#N)CCC3)c(OC)c1,35
Cc1oc(C(C)(C)C)cc1-c1cc(N)n(-c2ccc(I)cc2)n1,20
O=C1O[C@H](c2ccccc2)[C@H](c2ccccc2)N2[C@H]1[C@@H](C(=O)N1CCCCCCC1)[C@]1(C(=O)Nc3ccc(C#CC4(O)CCCCCC4)cc31)[C@H]2c1ccc(OCCO)cc1,-20
O=C(CCCN1C(=O)c2ccccc2C1=O)Nc1ccc(Cl)c(C(F)(F)F)c1,13
COc1ccc(-c2coc3c(OC)c(O)ccc3c2=O)cc1,1
CC1(CO)C=Cc2c(cc(O)c3c(=O)c(-c4ccc(O)cc4)coc23)O1 (centres undefined),65*
CCOC(=O)c1c(NC(=O)CSc2ncn[nH]2)sc2c1CCCCC2,6
O=C(CNS(=O)(=O)c1ccc(Br)cc1)Nc1cccc2ccccc12,11
C[C@@H]1CC[C@]2(C(=O)O[C@@H]3O[C@H](CO)[C@@H](O)[C@H](O)[C@H]3O)CC[C@]3(C)C(=CCC4[C@@]5(C)C[C@@H](O)[C@H](O)C(C)(C)C5CC[C@]43C)C2[C@]1(C)O (some centres undefined),36
CC(C)CC#Cc1ccc2c(c1)O[C@@H](CN(C)Cc1ccc(F)cc1)[C@H](C)CN([C@H](C)CO)S2(=O)=O,6
Cc1ccc(N(CC(=O)Nc2ccc(F)cc2)S(C)(=O)=O)cc1,-5
O=C(CSc1nnc(-c2ccc(Cl)cc2)o1)Nc1ccccc1C(F)(F)F,-11
O=C(Oc1ccc([C@@H]2Oc3cc(O)cc(O)c3C[C@H]2O)cc1O)c1cc(O)c(O)c(O)c1,99*
C[C@@H]1CN([C@H](C)CO)C(=O)c2cc(C#Cc3ccncc3)cnc2O[C@H]1CN(C)CC1CCOCC1,100*
COc1c(OC)c(O)c2c(=O)cc(-c3ccc(O)cc3)oc2c1OC,3
Cc1nc(C(F)(F)F)nc(Sc2cccc(C(F)(F)F)c2)c1C,1
C[C@H]1CN([C@@H](C)CO)C(=O)c2cc(C#Cc3ccccc3)cnc2O[C@@H]1CN(C)CC1CCOCC1,-12
Cc1ccc(S(=O)(=O)NC(C)C(=O)Nc2c(F)cccc2F)cc1 (centres undefined),-28
